Pf growth 96h: P. falciparum growth inhibition at 96 hour, primary screen for plastid delayed-death inhibitors. P. falciparum luciferase reporter growth, 96 h. 320,000 tested, 6.9% active. Potency, µM (top dose mostly 28.7 µM), inactives show at the top dose activity change, negative = inhibition, most hits filed as inhibitors; note: potency is the fitted concentration of half-maximal effect
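Infected RBCs, 2% Hct / 0.05% parasitemia final; luciferase-reporter P. falciparum; cpd 96 h, 37 C, 5% CO2; luciferase detection reagent; luminescence.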
HCMV inh: inhibitors of human cytomegalovirus. HFF cells, HCMV-luciferase reporter, 72 h; hits give low values. activity change, negative = inhibition, % at 57.5 µM. 410,000 tested, 4.5% active; in the data active = activity change below about -60%; inconclusive = no clear call, values can overlap the other calls; inactive = above about -39%
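After 16 h attachment at 37C, HFF cells received test compound and HCMV-luciferase (1 PFU/cell); reporter luminescence read 72 h later, data normalized against buffer-only and known inhibitor Salinomycin.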
HCV inhibitor: blocks hepatitis C virus; 340,000 tested, 3.4% active; Potency, µM (highest dose often 41.8 µM), for the others: at the highest dose activity change, negative = inhibition, most hits filed as inhibitors; Huh7.5.1 HCVcc-Cre infection, luciferase reporter, 44 h; note: potency is the fitted concentration of half-maximal effect
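Cells seeded at 1,000/well and cultured 4 h, then compounds added followed by HCVcc-Cre virus (~0.5 moi). After 44 h further culture, luciferase substrate was added, plates held 15 min at room temperature, and luminescence read for 15 sec.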
Pf growth 48h: P. falciparum growth inhibition at 48 hours (one generation). P. falciparum luciferase growth in erythrocytes, 48 h. Potency, µM (highest dose often 28.7 µM), inactives show at the highest dose activity change, negative = inhibition, most hits filed as inhibitors. 310,000 tested, 5.9% active; note: potency is the fitted concentration of half-maximal effect
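Read-out is firefly luciferase luminescence from an integrated reporter in P. falciparum, so falling signal marks reduced parasite growth. Infected erythrocytes were at 2% hematocrit and 0.1% parasitemia (final) in Albumax-supplemented RPMI 1640.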
Numbers without * were called inactive; ? = inconclusive; . = no result given; ! = not confirmed by another sample; [ ] = another dose, or the depositor's remark. The list is not random: actives were taken first. Their share in the collection is about 13%. Unless noted, calls come from the whole dose curve; as a rule, active = well fitted inhibition curve with a large enough effect; inconclusive = small, poorly fitted or top-dose-only effect, or another doubt; inactive = no such curve, though single readings can be large or run the other way. % is set by controls: 0 for no effect and ±100 for the full control effect.

SMILES | Pf growth 96h | HCMV inh | HCV inhibitor | Pf growth 48h
Cc1cccc(NC(=O)COc2ccc(Br)cc2/C=N/O)c1 | ? | 24.0 | 35.5µM* | 216.8%
COc1ccc(Cl)cc1NC(=O)Cn1nnc2sc(-c3ccccc3)cc2c1=O | . | 27.1 | . | .
CSc1nnc(-c2cc3ccccc3cc2O)n1C | . | 8.7 | 5.1% | 2.08µM*
O=C(c1ccc2c(c1)N(Cc1ccccc1)C(=O)c1ccccc1S2)N1CCCC1 | ? | 12.9 | -2.2% | -39.3%
O=C(Cn1ncc2c3ccccc3n(Cc3cccc(Cl)c3)c2c1=O)NCCCN1CCCCC1 | . | 6.2 | . | .
CCOC(=O)C1CCCN(C(=O)CN2C(=O)C(CC)Oc3ccc(C)cc32)C1 (stereo not drawn) | 13.1µM* | -29.6 | 5.2% | -12.3%
COCCn1c(=NC(=O)/C=C/c2cccs2)sc2cc(NC(C)=O)ccc21 | 8.28µM* | 45.5 | -43.8% | ?
O=[N+]([O-])c1ccc(CN2CCC(Cc3ccccc3)CC2)cc1 | ? | -10.4 | -3.2% | ?
CCOc1ccc(N(CC(=O)NC(C(C)C)C(C)C)S(=O)(=O)c2ccc(OC)c(OC)c2)cc1 | -4.1% | -12.4 | 10µM* | ?
CCOC(=O)Cn1c(=O)n(C2CCCCC2)c2nc(-c3ccc(OCC)cc3)nc(C(N)=O)c21 | . | 0.6 | . | .
CCn1c(C)nc2cc(C(=O)N/N=C/c3cccc(O)c3O)ccc21 | ? | -18.3 | ? | 10.4µM*
COC(=O)c1ccc(Oc2cc(C)nc(-n3nc(C)cc3C)n2)cc1 | -7.8% | -75.9* | ? | ?
COc1cccc(-c2cc(-c3cccnc3)nc(N)c2C#N)c1 | -11.0% | 3.8 | -11.4% | -5.4%
CCOc1ccccc1NC(=O)Cn1c(=O)nc(-c2ccccc2F)c2cc(Cl)ccc21 | . | 29.3 | . | .
CCOc1ccc2nc(Cl)c(C3CC(c4ccc(C)cc4)=NN3C(=O)CCCC(=O)O)cc2c1 (stereo not drawn) | . | 9.5 | . | .
CCCn1c(=N)n(CCOc2ccc(OC)cc2)c2ccccc21 | . | -39.2 | ? | 14.7µM*
COc1cccc(CNC(=O)c2cc3c(C)nc4ccccc4c3o2)c1 | 302.1% | ? | 6.31µM* | .
COc1ccc(NC(=O)CSc2ncccc2C(=O)OC(C)C)cc1OC | -15.2% | -87.4* | 7.94µM* | .
COc1cccc(C2CC(=O)N3CN(c4cccc(Cl)c4C)CSC3=C2C#N)c1OC (stereo not drawn) | 0.928µM* | 11.6 | 12.8% | .
Cc1cc(C)c(CN2CCC(n3nccc3NC(=O)CCOc3ccccc3)CC2)cc1C | 13.1µM* | ? | ? | ?
Cc1ccc(CN=Cc2[nH]c3ccc(Br)c(Cl)c3c2O)cc1 | . | 23.0 | ? | 3.29µM*
COc1ccccc1CCc1nnc(CCC(=O)N(C)Cc2cccc3cnccc23)o1 | 4.9% | -20.5 | ? | ?
O=C(c1cc(C2CCCCN2S(=O)(=O)c2ccc(F)cc2F)on1)N1CCOCC1 (stereo not drawn) | . | -28.5 | . | .
O=C(Nc1cccc(C(F)(F)F)c1)Nc1ccc(N2CCCC2)c(S(=O)(=O)Nc2ccccc2Cl)c1 | ? | -100.4* | 2.24µM* | ?
CC1CCCCN1C(=O)CSc1n[nH]c(-c2ccccc2Cl)n1 (stereo not drawn) | . | 50.9 | . | .
SMILES | Pf growth 96h | HCMV inh | HCV inhibitor | Pf growth 48h
O=C(c1ccccc1)N1CCCC(c2nc3c(nnn3Cc3ccccc3)c(=O)[nH]2)C1 (stereo not drawn) | 39.1% | 17.2 | 11.8% | 13.1µM*
O=C(COc1ccc(F)cc1)Nc1ccc(S(=O)(=O)N(Cc2ccccc2)c2ccccc2)cc1 | . | -5.9 | . | .
O=C(Cc1ccc(Cl)cc1)NC1CCCN(Cc2ccccc2F)C1 (stereo not drawn) | 69.2% | -24.2 | -9.4% | 9.4%
CN(C)C=Nc1ncc2c3ccccc3n(Cc3ccccc3)c2c1C#N | . | -27.6 | 0.3% | 11.8%
CCC1CCCCN1CCCNC(=O)COc1cc(=O)n(C)c2ccccc12 (stereo not drawn) | 61.1% | 223.3 | -0.9% | 5.1%
O=C(Oc1ccccc1C(=O)Nc1ccccc1)c1ccc(Br)c([N+](=O)[O-])c1 | 41.5% | -18.1 | 7.9% | 33.4%
CC(=O)Nc1ccc(NC(=O)CSc2nc3ccccc3c(=O)n2CCCN2CCOCC2)cc1 | . | -8.5 | 25.7% | .
CCOC(=O)CSCC(=O)Nc1c(C(=O)C2CC2)oc2ccccc12 | 5.86µM* | 19.3 | 20.4% | -11.3%
N#CC(C#N)=c1ccc2c(c1)N1C3=C(CCCC3)CC3CCCCC31N=2 (stereo not drawn) | 51.0% | -95.5* | 0.5% | ?
Cn1c2ccccc2c2c(C(=O)O)cn(C3CCCC3)c(=O)c21 | ? | 29.3 | ? | .
CCOC(=O)C1=C(NC(=O)c2ccc(Br)o2)Nc2ccccc2N=C1 | 1.85µM* | -28.4 | ? | 1.65µM*
Cn1ncc(Cl)c1C(=O)N1CCN(S(=O)(=O)c2cccs2)CC1 | ? | 39.0 | 24.7% | -0.8%
Cc1cccc(NC(=O)CNC(=O)CSc2ncccn2)c1C | . | -9.5 | 11.3% | .
CCc1c(C)sc2c1CCN(C(=O)Nc1cc(C)ccc1C)C2c1ccc(OC)cc1 (stereo not drawn) | . | -13.7 | . | .
CCOc1ccc(-c2cc(NC(=O)c3cccc(Cl)c3)c(C(=O)OC)s2)cc1 | . | 0.2 | . | .
CC(C)OCCCNC(=O)c1cc2c(-c3ccc(Cl)cc3)nn(C)c2s1 | . | 157.2 | . | .
CCCN=C(N)/C(C(=O)OCC)=C(\O)c1ccc(OC)cc1 | 1.5% | -21.8 | 7.4% | 6.8%
CC1CCCCN1C(=O)C1CCN(c2nc(-c3ccccc3)nc3c2CCC3)CC1 (stereo not drawn) | ? | ? | 3.98µM* | 7.38µM*
Cc1cc(C)c2nc(N(CCCN(C)C)C(=O)c3ccc4c(c3)OCCO4)sc2c1 | 7.38µM* | ? | 11.2µM* | 10.4µM*
Cc1ccc(N2C(=O)C(CC(=O)Nc3ccccc3)N(CCC3=CCCCC3)C2=O)cc1 (stereo not drawn) | . | 39.8 | . | .
CC1CCN(C(=O)c2ccc(NS(=O)(=O)c3ccc4[nH]c(=O)[nH]c4c3)cc2)CC1 | -2.6% | -97.9* | ? | 8.8%
CCOc1ccc(-n2nc3ccc(NC(=O)Cc4ccccc4)cc3n2)cc1 | . | -107.3* | . | .
CCn1c(=N)n(CC(O)c2ccccc2)c2ccccc21 (stereo not drawn) | -8.6% | -15.8 | 14.6% | ?
Cc1ccccc1CCNC(=O)c1cc(C2CC2)nc2c1cnn2C(C)C | 13.1µM* | 0.4 | ? | 11.7µM*
CC(C)c1ccc(C(=O)Nc2ccc(-c3nc4ccccc4s3)c(Cl)c2)cc1 | . | -6.9 | . | .
CCCc1nnc(SCc2cc(=O)c3c(C)cc(C)cc3[nH]2)n1C | . | 1.5 | . | .
Cc1ccc(Sc2cc(C(=O)NCCCN(C)C)c3ccccc3n2)cc1 | ? | -39.1 | ? | -7.5%[0.00184 µM]
CS(=O)(=O)c1cccc(C(=O)NC(c2ccccc2)c2ccccc2)c1 | 2.3%[5.75 µM] | 17.6 | 3.1% | 6.1%
COc1ccc(-c2cc3ccc(O)c(CN4CCC(C)CC4)c3oc2=O)cc1OC | . | 19.5 | . | .
